KCNQ2 inh = blocks the rat KCNQ2 potassium channel | O88943 | CHO-K1 KCNQ2, FluxOR thallium flux, 20 min; active compounds read low | B-score at 10 µM | 310,000 tested, 1.1% active | AID 2156;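 active = fluorescence ratio B-score at most minus 3 library SDs, with starting brightness B-score within 2 library SDs, cut at about -5.5 in these data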
Target sequence (O88943 whole entry, looked up): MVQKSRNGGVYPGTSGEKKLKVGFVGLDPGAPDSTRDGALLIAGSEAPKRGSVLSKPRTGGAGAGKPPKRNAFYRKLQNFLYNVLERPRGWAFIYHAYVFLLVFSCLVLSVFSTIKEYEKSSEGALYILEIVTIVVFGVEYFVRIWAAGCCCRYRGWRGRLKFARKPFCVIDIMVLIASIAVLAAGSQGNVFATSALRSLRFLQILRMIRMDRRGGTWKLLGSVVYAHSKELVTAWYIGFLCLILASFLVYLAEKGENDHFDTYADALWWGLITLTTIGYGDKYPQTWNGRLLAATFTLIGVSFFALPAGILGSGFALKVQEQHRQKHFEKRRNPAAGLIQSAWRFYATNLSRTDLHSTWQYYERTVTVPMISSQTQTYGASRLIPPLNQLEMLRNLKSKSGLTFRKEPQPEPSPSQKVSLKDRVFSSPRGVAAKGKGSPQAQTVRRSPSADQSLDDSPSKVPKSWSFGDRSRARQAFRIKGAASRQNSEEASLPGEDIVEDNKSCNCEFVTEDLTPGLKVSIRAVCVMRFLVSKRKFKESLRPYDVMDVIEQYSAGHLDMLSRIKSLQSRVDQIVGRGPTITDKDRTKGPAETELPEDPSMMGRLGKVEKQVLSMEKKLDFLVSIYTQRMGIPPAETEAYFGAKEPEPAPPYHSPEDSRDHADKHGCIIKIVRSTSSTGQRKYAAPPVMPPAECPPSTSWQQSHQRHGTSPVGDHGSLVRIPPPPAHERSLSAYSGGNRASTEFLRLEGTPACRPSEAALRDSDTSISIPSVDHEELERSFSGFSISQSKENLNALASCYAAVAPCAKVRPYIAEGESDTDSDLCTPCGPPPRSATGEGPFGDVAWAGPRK
KCNQ2 enhance = enhances the rat KCNQ2 potassium channel. O88943. CHO-K1 KCNQ2, FluxOR thallium flux fluorescence; active compounds read high. B-score at 10 µM. 310,000 tested, 0.54% active. AID 2239;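 active = fluorescence ratio B-score at least 3 SD of library B-scores, with initial fluorescence B-score within 3 of them, cut at about 5.3 in these data; same plate scores as AID 2156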;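 also: B-score of peak minus minimum over baseline fluorescence ratio after K+ and Tl+ stimulus; positive B-score means potentiation of KCNQ2 with more thallium influx and brighter signal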
Numbers stand for hits. A selection: hits, their analogues and other compounds. The true share with any hit is near 1.6%.

CCOC(=O)/C=C/C(=O)N1CCN(C(=O)/C=C/C(=O)OCC)CC1 was read as KCNQ2 inh inactive.
For O=C(CO/N=C/c1ccccc1OC(F)F)N1CCc2ccccc21 the results were KCNQ2 inh inactive.
Screening CC(C)Cn1cnc2c1c(=O)n(CC(=O)NC(=O)NC(C)(C)C)c(=O)n2Cc1ccccc1 returned KCNQ2 inh inactive.
For O=C1CC(N2CCN(C3CC(=O)N(CCc4ccccc4)C3=O)CC2)C(=O)N1CCc1ccccc1 (stereo not given) the results were KCNQ2 inh inactive and KCNQ2 enhance inactive.
Screening CN(C)CCCNS(=O)(=O)c1ccc(N2CCC(c3ccc(Cl)cc3)=N2)cc1 returned KCNQ2 inh -5.9 and KCNQ2 enhance inactive.
O=C(c1nnsc1S(=O)(=O)c1ccc(Cl)cc1)N1CCOCC1 was read as KCNQ2 inh inactive and KCNQ2 enhance inactive.
COCCN(CCOC)C(=O)c1ccc(SCc2ccc(C)cc2)c([N+](=O)[O-])c1 was read as KCNQ2 inh inactive.
Screening CC(SC1=NCCN1S(=O)(=O)c1ccccc1)c1ccccc1 (stereo not given) returned KCNQ2 inh inactive.
`COc1ccc(NC(=O)N(C2CCCCC2)C(C)c2ccco2)c(OC)c1` (stereo not given) gave KCNQ2 inh -8.2 and KCNQ2 enhance inactive.
Screening CCC(Sc1nc(C)cc(C)n1)C(=O)Nc1nccs1 (stereo not given) returned KCNQ2 inh inactive and KCNQ2 enhance inactive.
Screening COc1ccc(OC)c(C(=O)CSc2nccc(-c3ccc(Br)cc3)n2)c1 returned KCNQ2 inh -6.4 and KCNQ2 enhance inactive.
For CC(C(=O)NC(C)(C)C)N(C(=O)CS(=O)CC(=O)Nc1ccc(F)cc1)C1CCCC1 (stereo not given) the results were KCNQ2 inh inactive and KCNQ2 enhance inactive.
CCCn1c(NCc2cccc(OC)c2O)nc2ccccc21 was read as KCNQ2 inh inactive.
Screening COc1cc(NC(=S)NCc2cccnc2)cc(OC)c1 returned KCNQ2 inh -7.41 and KCNQ2 enhance inactive.
O=[N+]([O-])c1ccc(Nc2ccccc2)c2nonc12 was read as KCNQ2 inh inactive and KCNQ2 enhance inactive.
Screening CCOC(=O)/C(=C\c1ccccc1)C(=O)c1cc(C(C)=O)c(Nc2ccccc2)s1 returned KCNQ2 inh -8.1 and KCNQ2 enhance inactive.
COc1ccc(CN2CCc3ccccc3C2)cc1Br was read as KCNQ2 inh inactive and KCNQ2 enhance inactive.
Screening COc1ccccc1NC(=O)C(C)OC(=O)CCC1CCCCC1 (stereo not given) returned KCNQ2 inh inactive.
`O=C(Nc1nc(-c2ccc(Cl)cc2Cl)cs1)c1ccc(OCC2CCCO2)cc1` (stereo not given) gave KCNQ2 inh inactive.
`Cc1ccc(C(=O)N/C(=C\c2ccc(-c3cccc([N+](=O)[O-])c3)o2)C(=O)NCCCN(C)C)cc1` gave KCNQ2 inh inactive and KCNQ2 enhance inactive.
Screening O=C(CNC(c1ccccc1)c1ccccc1)Nc1ccccc1F returned KCNQ2 inh inactive.
Screening CC(C)CC(OC(=O)c1ccc(Cl)nc1)C(=O)NC1CCCC1 (stereo not given) returned KCNQ2 inh inactive and KCNQ2 enhance inactive.
CCOC(=O)C(=CNc1ccc(C#N)cc1)C(=O)OCC was read as KCNQ2 inh inactive and KCNQ2 enhance inactive.
For CCc1ccc(C(=O)c2ccccc2C(=O)O)s1 the results were KCNQ2 inh inactive.
Cc1ccc(C)c(NC(=O)CSc2nnc(CSc3nc(C)cc(C)n3)n2Cc2ccco2)c1 was read as KCNQ2 inh inactive.
For CCC1CN(C(=O)N2CCC(C(=O)Nc3ccccc3F)CC2)c2ccccc2O1 (stereo not given) the results were KCNQ2 inh inactive.
O=C(C1CC1)N(CCN(Cc1ccccc1)C(=O)C1CC1)Cc1ccccc1 was read as KCNQ2 inh -7.14 and KCNQ2 enhance inactive.
Screening CCCC(=O)OC(C(=O)Nc1cc(C(F)(F)F)ccc1Cl)c1ccccc1 (stereo not given) returned KCNQ2 inh -5.6 and KCNQ2 enhance inactive.
CCOC(=O)C1CCN(c2c(C(=O)c3ccccc3)cnc3ccc(Cl)cc23)CC1 was read as KCNQ2 inh -5.58 and KCNQ2 enhance inactive.
For CCN(CC)S(=O)(=O)c1ccc(N2CCOCC2)c(NC(=O)c2cc(C)cc(C)c2)c1 the results were KCNQ2 inh -6.2 and KCNQ2 enhance inactive.
Screening O=C1C=C(O)C(n2cncn2)C(c2ccc3c(c2)OCO3)C1 (stereo not given) returned KCNQ2 inh inactive and KCNQ2 enhance inactive.
`O=C(Nc1ccc(F)cc1F)c1sccc1SCc1cccc(C(F)(F)F)c1` gave KCNQ2 inh -5.9 and KCNQ2 enhance inactive.
`O=C(CN1C(=O)COc2ccccc21)N(Cc1ccccc1)Cc1ccccn1` gave KCNQ2 inh -6.1 and KCNQ2 enhance inactive.
CC(C)c1ccc(NC(=O)C2CCN(S(=O)(=O)c3ccc4c(c3)C(C)(C)C(=O)N4C)CC2)cc1 was read as KCNQ2 inh inactive.
